High-throughput results (PubChem BioAssay)
D2 ag-1 = human D2 receptor agonism in beta-arrestin assay | 360,000 tested, 0.084% active | activation, % (concentration not given with the values) | DiscoveRx PathHunter D2 beta-arrestin, luminescence, 90 min; 100% = 57 uM dopamine signal; in the data active = activation above about 40%
Target sequence (P14416 whole entry, looked up): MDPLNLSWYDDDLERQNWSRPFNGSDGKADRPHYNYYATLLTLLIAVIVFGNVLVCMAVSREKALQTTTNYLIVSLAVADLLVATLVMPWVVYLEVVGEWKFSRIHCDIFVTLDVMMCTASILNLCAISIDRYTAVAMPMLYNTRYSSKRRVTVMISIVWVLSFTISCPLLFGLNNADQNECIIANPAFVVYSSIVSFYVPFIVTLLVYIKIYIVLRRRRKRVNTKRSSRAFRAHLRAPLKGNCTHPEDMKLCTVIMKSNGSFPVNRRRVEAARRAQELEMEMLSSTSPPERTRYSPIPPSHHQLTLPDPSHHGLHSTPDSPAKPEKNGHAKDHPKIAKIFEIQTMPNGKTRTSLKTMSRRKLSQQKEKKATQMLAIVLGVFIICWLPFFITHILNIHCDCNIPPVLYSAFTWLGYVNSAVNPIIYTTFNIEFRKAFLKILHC
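Agonist mode: compounds alone added to overnight-plated D2 PathHunter cells for 90 min at 37 C, with 57 uM final dopamine (EC100) defining full response. Beta-arrestin recruitment detected by chemiluminescent reagent, read after 1 h at ambient temperature.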
D2 PAM-1 = human D2 receptor positive allosteric modulation | P14416 | DiscoveRx D2 beta-arrestin cells, luminescence, 90 min; 100% = 57 uM dopamine signal | potentiation, % (concentration not given with the values) | 360,000 tested, 0.23% active | AID 624464; in the data active = potentiation above about 50%
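PathHunter D2 cells, attached overnight at 37 deg C, received compound in DMSO plus dopamine at EC20 (50 nM final) for 90 min at 37 deg C. Beta-arrestin recruitment was read as luminescence after 1 h with detection reagent at ambient temperature.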
D2 ag-2 = agonists of human D2 dopamine receptor; activation, % at 2 µM; HEK293 T-REx D2 cells, calcium flux agonist mode; 340,000 tested, 0.53% active; AID 485358;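 active = activation over 3 SD above normal in the single-dose calcium agonist read, cut at about 30% in these data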; note: 0% is about no effect
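Agonism scored from kinetic calcium signal (1 read/sec, 180 s) following compound pin transfer, after a 10 s baseline. Cells: HEK293 Trex line expressing inducible D2 receptor coupled to calcium, dye-loaded after overnight culture at 30 C.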
D2 antagonist = D2 dopamine receptor (human) antagonism; HEK293 TREx D2 cells, calcium flux, dopamine EC80; inhibition, % at 10 µM; 340,000 tested, 2% active; AID 485344; in the data active = inhibition above about 30%; inactive = below that, where a call was filed; note: 0% is about no effect
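Measurement of antagonist activity uses fluorescent calcium dye in inducible HEK293 T-REx D2 cells: 10 s baseline, compound addition with 180 s read, EC80 dopamine addition with a further 180 s read.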
D2 PAM-2 = D2 dopamine receptor (human) potentiation | P14416 | HEK293 T-REx D2, calcium flux, EC20 dopamine potentiation | potentiation, % at 10 µM | 340,000 tested, 0.34% active | AID 485347;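 active = potentiation over 3 SD above the plate norm, cut at about 30% in these data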; note: 0% is about no effect
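Tetracycline-induced HEK293 T-REx cells force-coupled to calcium signalling expressed D2; compounds were pin-added after a 10 s baseline, read kinetically 180 s, then an EC20 dopamine challenge followed with a further 180 s calcium read.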
Active calls of the source: *. Sampled rows, rich in hits. Any-hit rate of the full collection: about 2.4%.

How did CCCS(=O)(=O)NCCc1sc2nc(-c3ccc(F)cc3)nn2c1C do in these assays?
D2 ag-2: 1.2; D2 PAM-2: -9.5

What do the screens show for `CC(NC(=O)c1ccc(NC(=O)c2nsc3ccccc23)cc1)c1ccccc1` (configuration not stated)?
D2 PAM-2: 4.1

How did COc1ccc(C(CNC(=O)C(CCSC)NC(=O)c2ccccc2Cl)N2CCCC2)cc1 (configuration not stated) do in these assays?
D2 ag-1: -3.7; D2 PAM-1: -21.4; D2 ag-2: -0.6; D2 antagonist: -4.2; D2 PAM-2: -3.2

How did O=C(NCC1CCCO1)c1ccc(NC(=O)c2cccc(Br)c2)cc1 (configuration not stated) do in these assays?
D2 ag-1: 6.5; D2 PAM-1: 93.5*

How did S=c1[nH]c(-c2ccccc2)cs1 do in these assays?
D2 ag-1: 4.7; D2 PAM-1: -16.4; D2 ag-2: -0.2; D2 antagonist: 8.3; D2 PAM-2: 10.6

Results for O=C(N(Cc1ccccc1)c1ccccn1)C12CC3CC(CC(C3)C1)C2 ?
D2 ag-1: 7.6; D2 PAM-1: -2.1; D2 ag-2: 3.9; D2 antagonist: -3.7; D2 PAM-2: -7.2

What do the screens show for `Cc1ccccc1C(=O)O/N=C/c1c(N2CCOCC2)n(C)c2ccccc12`?
D2 ag-1: inconclusive; D2 PAM-1: 179.6*; D2 ag-2: 0.8; D2 antagonist: -6.4; D2 PAM-2: -5.9

Results for O=C(Nc1ccc2c(c1)CCCN2C(=O)c1ccco1)c1cc([N+](=O)[O-])ccc1Cl ?
D2 ag-1: 6.7; D2 PAM-1: 56.0*; D2 ag-2: 0.1; D2 antagonist: 1.2; D2 PAM-2: -1.0

Results for CCC(=O)N1CCc2cc(S(=O)(=O)NCCC(=O)N3CCN(c4ccccn4)CC3)ccc21 ?
D2 ag-1: 1.0; D2 PAM-1: 3.3; D2 ag-2: -0.8; D2 antagonist: 14.6; D2 PAM-2: 39.0*

What do the screens show for `Cc1ccc(/C=N/Nc2ccc(Cl)c(C(=O)O)c2)s1`?
D2 ag-1: 5.1; D2 PAM-1: 51.3*; D2 ag-2: -0.6; D2 antagonist: -7.2; D2 PAM-2: 8.6

How did O=[N+]([O-])c1nn(-c2ccc3c(c2)OCCO3)n(O)c1=NCc1ccc(F)cc1Cl do in these assays?
D2 ag-1: 2.5; D2 PAM-1: 6.7; D2 ag-2: 0.1; D2 antagonist: 6.5; D2 PAM-2: 2.1

How did CCOc1ccc(-c2csc(/C(C#N)=C/c3ccc(Br)cc3)n2)cc1 do in these assays?
D2 ag-2: 2.8; D2 PAM-2: 11.0

How did O=C(NCCc1ccccc1)c1ccc(Cn2c(SCc3ccccc3)nc3cccnc32)cc1 do in these assays?
D2 ag-2: 4.2

What do the screens show for `COc1ccc(S(=O)(=O)Nc2ccc(S(=O)(=O)Nc3nccs3)cc2)cc1`?
D2 ag-1: -1.7; D2 PAM-1: 1.2; D2 ag-2: -0.5; D2 antagonist: 49.6*; D2 PAM-2: -0.9

What do the screens show for `CC(=O)c1c(-c2ccccc2)c2cc(Cl)ccc2[nH]c1=O`?
D2 ag-1: -0.6; D2 PAM-1: -46.2; D2 ag-2: -0.8; D2 antagonist: 74.9*; D2 PAM-2: 1.9

Results for COc1ccc2nc(SCC(C)=O)c(C#N)cc2c1 ?
D2 ag-1: -1.0; D2 PAM-1: -1.9; D2 ag-2: 14.0; D2 antagonist: -3.3; D2 PAM-2: 7.3

What do the screens show for `CN(C)C(=O)c1ccc2c(c1[N+](=O)[O-])C(=O)c1ccccc1C2=O`?
D2 ag-1: inconclusive; D2 PAM-1: 68.3*

How did O=C(O)c1ccc(N/N=C/c2ccc(-c3cccc(Cl)c3)o2)cc1 do in these assays?
D2 ag-1: 12.1; D2 PAM-1: 2.8

How did Cc1c(OCC(=O)N[C@@H](CSCc2ccccc2)C(=O)O)ccc2c3c(c(=O)oc12)CCC3 do in these assays?
D2 ag-1: 1.5; D2 PAM-1: -5.1; D2 ag-2: 0.1; D2 antagonist: 30.7*; D2 PAM-2: 17.3

What do the screens show for `CCCCN(C(=O)CCC(=O)Nc1cc(C)on1)C(C(=O)NC(C)(C)C)c1ccccc1Cl` (configuration not stated)?
D2 ag-1: 0.5; D2 PAM-1: -4.1; D2 ag-2: 0.6; D2 antagonist: 2.8

How did COc1ccc([N+](=O)[O-])cc1NC(=O)c1csc(C)c1 do in these assays?
D2 ag-1: 0.8; D2 PAM-1: 8.8; D2 ag-2: 0.0; D2 antagonist: -7.0; D2 PAM-2: 6.5

How did COc1ccc(CNC(=O)c2cc3cccc4c3n2CC(C)S4)cc1OC (configuration not stated) do in these assays?
D2 ag-2: 0.2; D2 PAM-2: -0.7

What do the screens show for `COc1cc(NC(=O)c2nn(C)c3c2CS(=O)(=O)c2ccccc2-3)cc(OC)c1`?
D2 ag-1: 3.3; D2 PAM-1: -3.5; D2 ag-2: 1.5; D2 antagonist: -15.2; D2 PAM-2: 24.5

What do the screens show for `CCOc1cc(CNc2ncnc3nc[nH]c23)ccc1OC`?
D2 ag-1: -4.2; D2 PAM-1: -2.0; D2 ag-2: -0.6; D2 antagonist: 37.6*; D2 PAM-2: -11.9

What do the screens show for `CCN(CC)C(=O)CSc1nc2cc3c(cc2c(=O)n1CCCCCC(=O)NCCc1ccc(OC)c(OC)c1)OCO3`?
D2 PAM-2: 14.2

What do the screens show for `O=C1N/C(=N/Nc2ccccc2)S/C1=C\c1ccccc1`?
D2 ag-1: 9.3; D2 PAM-1: 54.6*; D2 ag-2: 0.4; D2 antagonist: 4.8; D2 PAM-2: -4.3

What do the screens show for `Cc1[nH]c2ccc(C(=O)NCCCN3CCN(C)CC3)cc2c1C`?
D2 ag-1: -2.1; D2 PAM-1: -18.9; D2 ag-2: -0.5; D2 antagonist: 1.2; D2 PAM-2: -4.8

Results for Cc1c(Cl)cccc1N1C(=O)CC(N(O)c2ccccc2)C1=O (configuration not stated) ?
D2 ag-1: 5.8; D2 PAM-1: 55.0*; D2 ag-2: 1.5; D2 antagonist: -0.3; D2 PAM-2: 7.4

What do the screens show for `Cc1nc2nc(SCC(=O)NCCCN3CCCCCC3)nn2c(C)c1Cc1ccccc1`?
D2 ag-1: -3.9; D2 PAM-1: -10.5; D2 ag-2: -0.3; D2 antagonist: -6.3; D2 PAM-2: 5.3

What do the screens show for `CCN(CC)S(=O)(=O)c1cccc(NC(=O)COC(=O)c2ccc(Br)o2)c1`?
D2 ag-1: 0.7; D2 PAM-1: -12.6; D2 ag-2: -0.3; D2 antagonist: 2.9; D2 PAM-2: 21.2

How did Cc1ccc(S(=O)(=O)N/N=C\c2cccnc2)cc1 do in these assays?
D2 ag-1: 4.1; D2 PAM-1: -14.2; D2 ag-2: -0.3; D2 antagonist: 35.3*; D2 PAM-2: -1.5

How did CCc1ccc(NC(=O)CSc2nc3nccnc3c(=O)n2CCc2c[nH]c3ccccc23)cc1 do in these assays?
D2 ag-2: 1.2; D2 PAM-2: 9.1

How did COc1ccc(CNC(=O)CCn2c(=O)c3cccn3c3ccc(F)cc32)cc1OC do in these assays?
D2 ag-2: -0.3; D2 PAM-2: 3.4
